The results in this text go back to PubChem BioAssay (EPA / NIEHS).

Inconclusive results are not listed. Active and inactive are the calls of the source. The calls were made as follows: active = hit-call score of the fitted dose curve at least 0.9, where 1 is the maximum; inconclusive = response in the unintended direction; inactive = score below 0.9.

Read-out in the experiment: organic anion transporter (SLCO1B1), SLCO1B1 (gene 10599)
Kind of experiment: CLD_SLCO1B1_6hr: CellzDirect (CLD) Gene Expression Assay for organic anion transporter (SLCO1B1) at 6 hours (AID 2283668).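 Also: active means mRNA induction above DMSO baseline.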 The protocol: CLD_6hr is a cell-based, multiplexed-readout assay that uses hepatocyte, a human liver primary cell, with measurements taken at 6 hours after chemical dosing in a 96-well plate.CLD_SLCO1B1_6hr is one of 16 assay component(s) measured or calculated from the CLD_6hr assay. It is designed to make measurements of mRNA induction, a form of inducible reporter, as detected with chemiluminescence signals by Quantitative Nuclease Protection Assay (qNPA) technology.Data from the assay component CLD_SLCO1B1_6hr was analyzed at the endpoint, CLD_SLCO1B1_6hr, in the positive analysis fitting direction relative to DMSO as the negative control and baseline of activity. Using a type of inducible reporter, gain-of-signal activity can be used to understand changes in the reporter gene as they relate to the gene SLCO1B1. Furthermore, this assay endpoint can be referred to as a primary readout. To generalize the intended target to other relatable targets, this assay endpoint is annotated to the transporter intended target family, where subfamily is organic anion transporter.
Human hepatocyte cultures were treated daily for two consecutive days with fresh dosing solutions containing appropriate concentrations of the 320 ToxCast chemicals (chemical identities were blinded to CellzDirect and other ToxCast collaborators), vehicle control (0.2% DMSO), and positive control inducers as summarized in Table 1. Due to the large number of treatment groups and chemicals examined, the ToxCast chemicals were divided into two groups (spanning two independent cultures of hepatocytes from separate donor preparations (Hu778: ToxCast plates 1 and 2; Hu776: ToxCast plates 3 and 4). Each preparation of human hepatocyte cultures was treated with respective vehicle control, medium only control, set of six positive controls/reference chemicals for the five hepatic receptor pathways, and a subset of eight of the ToxCast chemicals (indoxacarb, pyrithiobac-sodium, norflurazon, cyhalofop-butyl, methomyl, thiram, acetochlor, and propiconazole). These replicate data, coupled with internal replicates designed within the blinded ToxCast chemical library, provided additional data to evaluate interindividual differences between hepatocyte preparations and their potential impact on chemical profiles.Cell morphology and integrity were evaluated using phase-contrast microscopy as an indicator of hepatocyte cell health (Tyson & Green, 1987). Cultures for each treatment group (i.e., media, vehicle [0.2% DMSO], positive control inducers [multiple concentrations], and the ToxCast chemicals [multiple concentrations]) were observed and cell morphology was assessed relative to vehicle control cultures at each harvest time point (0, 6, 24, or 48 h). […] Images were evaluated at the conclusion of the study to assess changes in cell integrity and account for the effects of chemical exposure on uncharacteristic changes in concentration-dependent gene expression profiles. The results from these determinations of apparent cytotoxicity were annotated (yes/no) alongside the corresponding qNPA data for reference.At the conclusion of each treatment period, hepatocyte cultures (96-well) were washed with 1 volume of HBSS, lysed by addition of 25 ul ArrayPlate lysis buffer (HTG, Tucson, AZ), and 70 ul/well of Denaturation Oil, denatured by incubation at 95C for 10 min, and frozen at approximately -70C until analysis by nuclease protection assay (qNPA) (Roberts et al., 2007). For qNPA analysis, cell lysates were thawed at 50C for approximately 30 min, qNPA probes were added, and samples were incubated at 95C for 10 min to begin the detection process by denaturing the target RNA, dissociating the duplexes and secondary structure hybridization. At the conclusion of the hybridization period, S1 nuclease reagent was added to each sample to digest all nonprotected nucleotides at 50C for 60-90 min. […]
In the case of `Clc1nc(Cl)nc(Nc2ccccc2Cl)n1`, the outcome was inactive.

On to `CCOC(=O)C(C)OC(=O)c1cc(Oc2ccc(C(F)(F)F)cc2Cl)ccc1[N+](=O)[O-]` (stereo not drawn), for which the compound was classed as inactive. As to `COCC(=O)N(c1c(C)cccc1C)C(C)C(=O)OC` (stereo not drawn), the call was inactive. To `CCCN(CC)CC1COC2(CCC(C(C)(C)C)CC2)O1` (stereo not drawn) belongs “inactive”; to `COCC(C)N(C(=O)CCl)c1c(C)csc1C` (stereo not drawn), “inactive”; to `CCOc1nc(F)cc2nc(S(=O)(=O)Nc3c(Cl)cccc3Cl)nn12`, “inactive”. Regarding `Cc1ccc(N=CN(C)C=Nc2ccc(C)cc2C)c(C)c1`, the result was inactive.

As for `CCOP(=O)(OCC)Oc1nc(Cl)c(Cl)cc1Cl`, the compound was classed as inactive.

For `COP(=O)(OC)O/C(C)=C/C(=O)N(C)C`, the result was inactive.

In the case of `CCCCOCN(C(=O)CCl)c1c(CC)cccc1CC`, the result was inactive. On to `CCCCC(O)(Cn1cncn1)c1ccc(Cl)cc1Cl` (stereo not drawn), for which the outcome was inactive. To `CC(C)C1(C)N=C(c2ncccc2C(=O)O)NC1=O` (stereo not drawn) belongs “inactive”; to `C=CCOC(=O)C(C)(C)OC(=O)c1cc(-n2c(=O)cc(C(F)(F)F)n(C)c2=O)ccc1Cl`, “inactive”; to `O=c1n(Cl)c(=O)n(Cl)c(=O)n1Cl`, “inactive”.

With `CSC(=O)c1c(C(F)F)nc(C(F)(F)F)c(C(=O)SC)c1CC(C)C`, the compound was called inactive. For `COCc1cnc(C2=NC(C)(C(C)C)C(=O)N2)c(C(=O)O)c1` (stereo not drawn), the call was inactive. As for `OC(c1ccc(Cl)cc1)(c1ccc(Cl)cc1)C(Cl)(Cl)Cl`, the entry is “inactive”; as for `CCCC(=NOCC)C1=C(O)CC(CC(C)SCC)CC1=O` (stereo not drawn), “inactive”; as for `Nc1c(Cl)c(F)nc(OCC(=O)O)c1Cl`, “inactive”.

Take `CCN(CC)c1nc(C)cc(OP(=S)(OC)OC)n1`: the compound was called inactive.

Consider `CN=C=S`, for which the outcome was inactive. To `CC1(C)CCC(=Cc2ccc(Cl)cc2)C1(O)Cn1cncn1` (stereo not drawn) belongs “inactive”; to `Clc1cccc(C(Cl)(Cl)Cl)n1`, “inactive”.

Regarding `CCNC(=O)NC(=O)C(C#N)=NOC`, the compound was classed as inactive.

As to `O=P(O)(O)CCCl`, the compound was called inactive.

Regarding `CS(=O)(=O)c1cc(C(F)(F)F)ccc1C(=O)c1cnoc1C1CC1`, the result was inactive. In the case of `CC(C)N1C(=O)c2ccccc2NS1(=O)=O`, the outcome was inactive. As to `N#Cc1c(Cl)cccc1Cl`, the result was inactive.

Take `CC1(C)C(C=C(Cl)Cl)C1C(=O)OC(C#N)c1cccc(Oc2ccccc2)c1` (stereo not drawn): the call was inactive.

In the case of `CCCCC(C#N)(Cn1cncn1)c1ccc(Cl)cc1` (stereo not drawn), the call was inactive. Consider `COC(=O)c1c(C(F)F)nc(C(F)(F)F)c(C2=NCCS2)c1CC(C)C`, for which the call was inactive.

For the compound `CO/N=C(/C1=NOCCO1)c1ccccc1Oc1ncnc(Oc2ccccc2Cl)c1F`, the outcome was inactive. `COc1cc(OC)nc(NC(=O)NS(=O)(=O)c2ncccc2OCC(F)(F)F)n1`: the compound was classed as inactive.
